# Data reported in PubChem BioAssay (NCATS).
# Several values for one entry are separate records, joined by “and”; a condition that tells them apart may be missing. Equal values may be shown once. Records with an inconclusive call do not appear. Where a call stands in place of a potency, no number is given. A number with no mark means an inactive call. Activity calls are given as the source filed them. Unless noted, calls come from the whole dose curve; as a rule, active = well fitted curve in the direction sought with a large enough effect; inconclusive = small, poorly fitted or top-dose-only effect, or another doubt; inactive = no such curve, though single readings can be large; an effect the other way counts as inactive or inconclusive.
# Tests used:
# [1] = Primary qHTS for small molecule stabilizers of the endoplasmic reticulum resident proteome: Secreted ER Calcium Modulated Protein (SERCaMP) assay (AID 1508630); note: potency is the fitted concentration of half-maximal effect
# How it was run: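 GLuc-SERCaMP-expressing SH-SY5Y cells, pretreated 16 h with compound, are challenged with thapsigargin to empty ER calcium stores; after 4 h, coelenterazine is added directly to the medium and luminescence is imaged.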
# [2] = Primary qHTS for inhibitors of nuclear receptor binding SET domain protein 2 (NSD2) in an isogenic RCH-ACV NSD2 p.E1099K mutant (9B) (AID 1645876); note: nearly all actives have a fitted effect of over 70% in size; note: potency is the fitted concentration of half-maximal effect
# [3] = Primary qHTS for inhibitors of nuclear receptor binding SET domain protein 2 (NSD2) in an RCH-ACV wild type WT cells (2C) (AID 1645877); note: nearly all actives have a fitted effect of over 70% in size; note: potency is the fitted concentration of half-maximal effect
# [4] = A High-Content qHTS Against Drug Library for the Identification of Small Molecules that Inhibit DYT1 Early Onset Primary Dystonia-Associated Cell Pathology (AID 1645839; calls by dose curve; note: series mostly up to about 46 µM)
# How it was run: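 Readout: %pathology, the punctate EGFP-TorsinA distribution from imaging, as the primary channel and cell count as the toxicity counterscreen. HEK293 Flp-In cells expressing delE TorsinA were induced with tetracycline and treated with compound for 48 h.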
# [5] = biological target: Rap guanine nucleotide exchange factor 3 (Homo sapiens) (UniProt O95398); experiment: Confirmatory qHTS for antagonist of cAMP-regulated guanine nucleotide exchange factor 3 (EPAC1) (AID 1645880); note: nearly all actives have a fitted effect of over 55% in size; note: potency is the fitted concentration of half-maximal effect
# How it was run: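 Nucleotide exchange uses 100 nM EPAC1, 250 nM RAP1B-BODIPY-GDP and 50 uM GDP, with compounds in a concentration-titration series. After 5 min at room temperature, fluorescence (480 nm ex/540 nm em) is read every 5 min for 30 min. Data are normalized to control ATA and DMSO.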
# Sequence of Rap guanine nucleotide exchange factor 3 (Homo sapiens) (O95398 whole entry, looked up): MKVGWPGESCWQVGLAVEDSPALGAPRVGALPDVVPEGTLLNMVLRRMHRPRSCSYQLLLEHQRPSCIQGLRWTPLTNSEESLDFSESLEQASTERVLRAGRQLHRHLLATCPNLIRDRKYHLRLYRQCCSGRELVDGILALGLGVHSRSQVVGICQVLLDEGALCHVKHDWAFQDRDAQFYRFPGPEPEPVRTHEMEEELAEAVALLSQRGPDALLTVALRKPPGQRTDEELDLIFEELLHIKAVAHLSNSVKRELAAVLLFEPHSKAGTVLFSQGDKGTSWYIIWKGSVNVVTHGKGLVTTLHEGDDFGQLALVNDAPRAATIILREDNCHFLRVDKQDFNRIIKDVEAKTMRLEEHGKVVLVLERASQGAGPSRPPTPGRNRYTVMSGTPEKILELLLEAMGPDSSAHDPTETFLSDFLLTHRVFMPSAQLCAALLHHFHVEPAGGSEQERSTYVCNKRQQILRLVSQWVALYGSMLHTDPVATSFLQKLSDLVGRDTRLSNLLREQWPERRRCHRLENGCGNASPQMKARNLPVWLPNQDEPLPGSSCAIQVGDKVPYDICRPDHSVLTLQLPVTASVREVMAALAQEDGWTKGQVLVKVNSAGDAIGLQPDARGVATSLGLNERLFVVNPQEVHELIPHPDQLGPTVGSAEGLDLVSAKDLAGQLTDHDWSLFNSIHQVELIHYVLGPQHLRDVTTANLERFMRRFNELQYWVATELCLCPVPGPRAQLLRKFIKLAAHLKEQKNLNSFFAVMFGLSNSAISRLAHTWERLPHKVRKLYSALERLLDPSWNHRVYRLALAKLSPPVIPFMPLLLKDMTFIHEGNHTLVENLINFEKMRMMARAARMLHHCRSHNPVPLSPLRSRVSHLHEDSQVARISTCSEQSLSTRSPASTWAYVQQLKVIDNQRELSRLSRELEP
smiles,measurement,setting,value
NCc1c[nH]c(=S)n1[C@H]1CCc2c(F)cc(F)cc2C1,Potency,[1],inactive
same,Potency,[2],inactive
same,Potency,[3],inactive
Cc1ccc(C(=O)N(CCCN)[C@@H](c2nc3cc(Cl)ccc3c(=O)n2Cc2ccccc2)C(C)C)cc1,Potency,[1],inactive
same,Potency,[2],0.0132 µM (active)
same,Potency,[3],0.0132 µM (active)
Cc1c(C(=O)Nc2ccc(N3C[C@@H](C)O[C@@H](C)C3)nc2)cccc1-c1ccc(OC(F)(F)F)cc1,Potency,[1],inactive
same,Potency,[2],inactive
same,Potency,[3],inactive
Cc1ccc(NC(=O)c2ccc(CN3CCN(C)CC3)cc2)cc1Nc1nc(-c2cccnc2)cs1,Potency,[1],inactive
same,Potency,[2],14.6 µM (active) and 14.8 µM (active)
same,Potency,[3],18.4 µM (active) and 14.8 µM (active)
CC(C)C[C@H](NC(=O)c1cc2ccccc2s1)C(=O)N1CCN(C(=O)[C@H](CO)NS(=O)(=O)c2ccc(Cl)cc2Cl)CC1,Potency,[1],23.7 µM (active)
same,Potency,[2],23.5 µM (active)
same,Potency,[3],20.9 µM (active)
COc1nc(C)cnc1NS(=O)(=O)c1cccnc1-c1ccc(-c2nnco2)cc1,Potency,[1],inactive
same,Potency,[2],inactive
same,Potency,[3],inactive
N#Cc1ccc(Oc2ccc3c(c2)COB3O)cc1,Potency,[1],inactive
same,Potency,[2],5.9 µM (active)
same,Potency,[3],6.61 µM (active)
COc1ccc(CCN(C)CCCOc2ccc(S(=O)(=O)c3[nH]c4ccccc4c3C(C)C)cc2)cc1OC,Potency,[1],inactive
same,Potency,[2],13.2 µM (active)
same,Potency,[3],16.6 µM (active)
CCN(CCO)CCCOc1ccc2c(Nc3cc(CC(=O)Nc4cccc(F)c4)[nH]n3)ncnc2c1,Potency,[1],inactive
same,Potency,[2],5.9 µM (active)
same,Potency,[3],0.132 µM (active)
CC1=C[C@@H]2[C@@H]([C@@H](O)C[C@@]3(C)[C@H]2C[C@@H](C)[C@]3(O)C(=O)CO)[C@@]2(C)Cc3cnn(-c4ccccc4)c3C=C12,Potency,[1],inactive
same,Potency,[2],3.32 µM (active)
same,Potency,[3],0.0026 µM (active)
C=CC(=O)Nc1cccc(Sc2nc(Nc3ccc(N4CCN(C)CC4)cc3)ncc2Cl)c1,Potency,[1],inactive
same,Potency,[2],2.9 µM (active) and 2.95 µM (active)
same,Potency,[3],2.3 µM (active) and 2.63 µM (active)
CC(C)Oc1cc(Nc2nc(N[C@@H](C)c3ccc(F)cn3)ncc2Cl)[nH]n1,Potency,[1],inactive
same,Potency,[2],7.42 µM (active) and 8.2 µM (active)
same,Potency,[3],9.34 µM (active) and 6.51 µM (active)
COC(=O)Nc1ccc(-c2nc(N3CCOCC3)c3cnn(C4CCN(C(=O)OC)CC4)c3n2)cc1,Potency,[1],inactive
same,Potency,[2],1.05 µM (active)
same,Potency,[3],0.742 µM (active)
O=C(Nc1cccc(Cl)c1)Nc1ncc(CCNc2ncnc3ccsc23)s1,Potency,[1],inactive
same,Potency,[2],1.86 µM (active)
same,Potency,[3],0.0295 µM (active)
COc1cc2ncn(-c3cc(OCc4ccccc4S(C)(=O)=O)c(C#N)s3)c2cc1OC,Potency,[1],inactive
same,Potency,[2],inactive
same,Potency,[3],inactive
CC(C)C[C@@H](N)[C@H](O)C(=O)N[C@H](C(=O)N[C@H](C(=O)N[C@@H](CC(=O)O)C(=O)O)C(C)C)C(C)C,Potency,[1],inactive
same,Potency,[2],inactive
same,Potency,[3],inactive
CCN(CC)CCCCNc1nc2cc(Cl)c(Cl)cc2nc1-c1ccc(-c2cccs2)s1,Potency,[1],inactive
same,Potency,[2],7.42 µM (active)
same,Potency,[3],7.42 µM (active)
O=[N+]([O-])c1ccc(Nc2ccccc2-c2ccccc2)c2nonc12,Potency,[1],inactive
same,Potency,[2],20.9 µM (active)
same,Potency,[3],20.9 µM (active)
CC[C@H](C=C[C@@H](C)[C@H]1CC[C@H]2[C@@H]3CC=C4C[C@@H](O)CC[C@]4(C)[C@@H]3CC[C@]12C)C(C)C,Potency,[1],inactive
same,Potency,[2],inactive
same,Potency,[3],inactive
CCC(=O)NCC[C@@H]1CCc2ccc3c(c21)CCO3,Potency,[1],inactive
same,Potency,[2],inactive
same,Potency,[3],inactive
COc1ccc2nc3cc(Cl)ccc3c(Nc3cc(CN4CCCC4)c(O)c(CN4CCCC4)c3)c2n1,Potency,[1],inactive
same,Potency,[2],2.95 µM (active)
same,Potency,[3],2.95 µM (active)
Cc1cc2c(cc1C1(c3ccc(C(=O)O)cn3)CC1)C(C)(C)CCC2(C)C,Potency,[1],inactive
same,Potency,[2],inactive
same,Potency,[3],inactive
O=C1CCCC(=O)C1C(=O)c1ccc(C(F)(F)F)cc1[N+](=O)[O-],Potency,[1],inactive
same,Potency,[2],inactive
same,Potency,[3],inactive
CS(=O)(=O)c1ccc(C2=C(c3ccccc3)C(=O)OC2)cc1,Potency,[1],inactive
same,Potency,[2],inactive
same,Potency,[3],inactive
CN[C@@H](C)[C@H]1[C@H](O)C[C@@]2(C)[C@@H]3CC[C@H]4C(C)(C)[C@@H](NC)CC[C@@]45C[C@@]35CC[C@]12C,Potency,[1],inactive
same,"activity change, negative = viability loss",[2],5.77% [at 9.23 µM]
same,"activity change, negative = cell killing",[3],-13.6% [at 9.23 µM]
NCC1CCC(C(=O)O)CC1 (configuration not stated),Potency,[1],inactive
same,Potency,[2],inactive
same,Potency,[3],inactive
OC[C@H]1O[C@@H](OCCc2ccc(O)cc2)[C@H](O)[C@@H](O)[C@H]1O,outcome,[4],inactive
CCCCC[C@H](O)C=C[C@H]1[C@H](O)CC(=O)[C@H]1CC=CCCCC(=O)O,outcome,[4],inactive
O=c1cc(-c2ccc(O)c(O)c2)oc2cc(O)cc(O)c12,Potency,[5],6.27 µM (active) and 5.77 µM (active) and 7.57 µM (active)
Cc1cc2nc3c(=O)[nH]c(=O)nc-3n(CC(O)C(O)C(O)CO)c2cc1C (configuration not stated),Potency,[5],inactive
